Molecular target: T1, Methionyl-tRNA synthetase, putative (Leishmania donovani (strain BPK282A1)) (UniProt E9BF75)
T1 sequence (whole entry): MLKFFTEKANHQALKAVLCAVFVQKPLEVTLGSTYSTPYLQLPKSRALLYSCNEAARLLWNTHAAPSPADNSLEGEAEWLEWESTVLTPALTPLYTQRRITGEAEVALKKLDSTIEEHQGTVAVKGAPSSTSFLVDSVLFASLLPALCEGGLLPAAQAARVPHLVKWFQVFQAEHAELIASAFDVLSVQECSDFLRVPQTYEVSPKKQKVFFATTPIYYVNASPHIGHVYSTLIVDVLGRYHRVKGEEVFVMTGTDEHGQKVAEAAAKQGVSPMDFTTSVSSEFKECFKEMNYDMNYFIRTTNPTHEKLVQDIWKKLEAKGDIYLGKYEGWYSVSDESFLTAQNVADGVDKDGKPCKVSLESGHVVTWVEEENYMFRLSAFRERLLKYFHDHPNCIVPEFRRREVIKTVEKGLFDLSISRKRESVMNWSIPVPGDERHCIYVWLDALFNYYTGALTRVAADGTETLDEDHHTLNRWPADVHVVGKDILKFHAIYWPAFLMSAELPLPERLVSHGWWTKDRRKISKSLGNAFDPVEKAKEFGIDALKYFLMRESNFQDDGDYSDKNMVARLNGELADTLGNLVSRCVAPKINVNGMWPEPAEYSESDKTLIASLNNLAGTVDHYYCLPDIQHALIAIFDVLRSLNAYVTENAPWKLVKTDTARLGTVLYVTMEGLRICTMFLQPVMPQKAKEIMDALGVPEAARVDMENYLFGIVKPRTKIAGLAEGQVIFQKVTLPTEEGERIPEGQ
Experiment: Leishmania donovani Methionine tRNA synthetase (LdMetRS):v7. Dose response assay
Type: functional
Set-up: conc 80 nM, time 150 minutes

SMILES: CCN(CC)c1ccc2ccc(C(=O)N3CCCCO3)cn12
- PXC50 (BOTTOM -0.620934572, HILLSLOPE 1.091774088, MAX_EFFECT 59.15492958, TOP 100.0): 4.06
- PXC50 (BOTTOM -3.857934484, HILLSLOPE 1.704145188, MAX_EFFECT 56.25, TOP 100.0): 4.39
- PXC50 (MAX_EFFECT 43.85964912): < 4
- PXC50 (MAX_EFFECT 47.96296296): < 4

SMILES: FC1(F)CCN(Cc2cccnc2)CC12CCN(c1ccccc1)C2 (centres undefined)
- PXC50 (BOTTOM -4.019199092, HILLSLOPE 0.87851595, MAX_EFFECT 63.88888889, TOP 104.3685566): 4.25
- PXC50 (BOTTOM -4.110370477, HILLSLOPE 0.854311737, MAX_EFFECT 59.79202773, TOP 100.0): 4.27
- PXC50 (BOTTOM -6.339797733, HILLSLOPE 0.853335904, MAX_EFFECT 59.06040268, TOP 100.0): 4.22
- PXC50 (MAX_EFFECT 7.101727447): < 4
- PXC50 (MAX_EFFECT 13.23763955): < 4

SMILES: CC(C)c1ccc(CS(=O)(=O)Cc2nc(N)nc(N(C)C)n2)cc1
- PXC50 (MAX_EFFECT 8.163265306): < 4
- PXC50 (MAX_EFFECT 10.86956522): < 4
- PXC50 (MAX_EFFECT 13.83537653): < 4

SMILES: C1CCCN(CC2CCCN(Cc3noc(C4CC4)n3)C2)CC1 (centres undefined)
- PXC50 (BOTTOM 4.352296135, HILLSLOPE 1.766055102, MAX_EFFECT 53.69127517, TOP 86.72954931): 4.1
- PXC50 (BOTTOM 8.24905968, HILLSLOPE 1.172496443, MAX_EFFECT 57.63888889, TOP 100.0): 4.05
- PXC50 (MAX_EFFECT 48.70017331): < 4

SMILES: Cc1ncc(CCNc2nc(Nc3ccc(F)c(F)c3)nc3c2cnn3C)s1
- PXC50 (MAX_EFFECT 15.8490566): < 4
- PXC50 (MAX_EFFECT 21.03004292): < 4
- PXC50 (MAX_EFFECT 21.85273159): < 4

SMILES: Cn1ncc2c(NCCO)nc(Nc3cccc(OC(F)(F)F)c3)nc21
- PXC50 (MAX_EFFECT 13.77672209): < 4
- PXC50 (MAX_EFFECT 18.02575107): < 4
- PXC50 (MAX_EFFECT 24.6628131): < 4

SMILES: Cc1cnc(Nc2ccc(F)c(F)c2)nc1NCCO
- PXC50 (BOTTOM 3.101896626, HILLSLOPE 0.807877595, MAX_EFFECT 79.29515419, TOP 94.15227944): 5.03
- PXC50 (BOTTOM 5.769615282, HILLSLOPE 1.014209397, MAX_EFFECT 83.3655706, TOP 87.41572948): 5.22
- PXC50 (BOTTOM -1.22519456, HILLSLOPE 0.709920628, MAX_EFFECT 85.74380165, TOP 105.2657083): 5

SMILES: COCCCNc1nc(Nc2ccc(F)c(F)c2)nc2c1cnn2C
- PXC50 (BOTTOM 8.707474288, HILLSLOPE 1.018785888, MAX_EFFECT 82.18527316, TOP 91.55126405): 4.89
- PXC50 (BOTTOM 8.755992534, HILLSLOPE 0.77848464, MAX_EFFECT 80.25751073, TOP 100.0): 4.77
- PXC50 (BOTTOM -0.585436575, HILLSLOPE 0.774777818, MAX_EFFECT 86.07350097, TOP 105.947702): 4.83

SMILES: OCCNc1nc(Nc2ccc(F)c(F)c2)nc2ccsc12
- PXC50 (BOTTOM 1.719198718, HILLSLOPE 0.904710071, MAX_EFFECT 90.94412331, TOP 99.0565164): 5.18
- PXC50 (BOTTOM 2.94588064, HILLSLOPE 1.041078654, MAX_EFFECT 85.02202643, TOP 89.21565971): 5.26
- PXC50 (BOTTOM 5.256543605, HILLSLOPE 0.944714137, MAX_EFFECT 88.2231405, TOP 97.0813666): 5.17

SMILES: CCc1cccc(Nc2nc(NCCO)c3cnn(C)c3n2)c1
- PXC50 (MAX_EFFECT 6.404958678): < 4
- PXC50 (MAX_EFFECT 25.11013216): < 4
- PXC50 (MAX_EFFECT 42.00385356): < 4

SMILES: Cc1noc(CCNc2nc(Nc3ccc(F)c(F)c3)nc3c2cnn3C)n1
- PXC50 (BOTTOM 2.244251311, HILLSLOPE 1.0049242, MAX_EFFECT 73.69439072, TOP 84.09605428): 4.84
- PXC50 (BOTTOM 5.127321336, HILLSLOPE 1.112866852, MAX_EFFECT 63.09012876, TOP 72.94792798): 4.77
- PXC50 (BOTTOM 6.005431852, HILLSLOPE 0.908019528, MAX_EFFECT 65.55819477, TOP 83.02457631): 4.61

SMILES: Cn1ncc2c(NCCO)nc(Nc3ccccc3S(N)(=O)=O)nc21
- PXC50 (MAX_EFFECT 2.127659574): < 4
- PXC50 (MAX_EFFECT 3.652968037): < 4
- PXC50 (MAX_EFFECT 13.39622642): < 4

SMILES: NCC1CCN(C2CCN(c3ccc(-c4ccco4)cc3)CC2)C1 (centres undefined)
- PXC50 (BOTTOM 4.43866672, HILLSLOPE 0.884621075, MAX_EFFECT 64.49275362, TOP 100.0): 4.31
- PXC50 (BOTTOM 4.60090898, HILLSLOPE 1.046241477, MAX_EFFECT 65.98639456, TOP 92.93543159): 4.34
- PXC50 (BOTTOM 4.64806131, HILLSLOPE 0.783599422, MAX_EFFECT 54.46584939, TOP 100.0): 4.09

SMILES: Cn1ncc2c(NCCO)nc(Nc3ccncc3)nc21
- PXC50 (MAX_EFFECT 4.449648712): < 4
- PXC50 (MAX_EFFECT 5.518763797): < 4
- PXC50 (MAX_EFFECT -0.37037037): < 4

SMILES: NS(=O)(=O)c1cc(Cl)cc(Cl)c1
- PXC50 (MAX_EFFECT 24.26470588): < 3
- PXC50 (MAX_EFFECT 31.80778032): < 3
- PXC50 (MAX_EFFECT 47.99235182): < 2.7

SMILES: c1ccc(CN2CCC(CCNc3ncnc4c3CCNCC4)C2)cc1 (centres undefined)
- PXC50 (BOTTOM 0.940952942, HILLSLOPE 0.875315482, MAX_EFFECT 60.13864818, TOP 100.0): 4.15
- PXC50 (BOTTOM 1.061688445, HILLSLOPE 1.57945515, MAX_EFFECT 59.73154362, TOP 100.0): 4.12
- PXC50 (BOTTOM -6.676814726, HILLSLOPE 1.817914846, MAX_EFFECT 63.88888889, TOP 100.0): 4.17

SMILES: CN(C)c1nc(N(C)C)c2cnn(C)c2n1
- PXC50 (MAX_EFFECT 10.25145068): < 4
- PXC50 (MAX_EFFECT 21.69421488): < 4
- PXC50 (MAX_EFFECT 22.46696035): < 4

Source: ChEMBL document CHEMBL3988442, “University of Dundee, Small-Polar-MMV Screening Library” (2021)
